Screens: PubChem BioAssay, several laboratories
Anthrax LF inh2: Bacillus anthracis LF protease inhibitors, primary screen, biochemical, multiplex microsphere, MLPCN library. inhibition, % at 10 µM. Lethal factor (Bacillus anthracis), P15917. 360,000 tested, 0.12% active. multiplex microsphere protease cleavage assay; also: plate controls were buffer without enzyme for full effect and enzyme alone for no effect
TcdB inh: TcdB glycohydrolase inhibitors, primary screen, biochemical, single point, plate reader; 350,000 tested, 0.24% active; TcdB glycohydrolase enzymatic assay; AID 652162, 2013; inhibition, % at 9.99 µM; Toxin B (Clostridioides difficile), P18177; in the data active = inhibition above about 10%
BoNT F protease: BoNT/F light chain protease inhibitors, primary screen, biochemical, flow cytometry, MLPCN library; Botulinum neurotoxin type F light chain protease (Clostridium botulinum); Multiplex microsphere protease cleavage assay; inhibition, % at 10 µM; 360,000 tested, 0.22% active; AID 588497, 2011; in the data active = inhibition above about 35%, passing the limit was not always enough; inconclusive = no clear call, values can overlap the other calls; also: plate controls were buffer without enzyme for full effect and enzyme alone for no effect
BoNT-A LC inh2: BoNT/A light chain protease inhibitors, primary screen, biochemical, flow cytometry, MLPCN library. multiplex microsphere protease substrate cleavage. 360,000 tested, 0.17% active. inhibition, % at 10 µM. Botulinum neurotoxin type A light chain protease (Clostridium botulinum A str. ATCC 3502); also: plate controls were buffer without enzyme for full effect and enzyme alone for no effect
Autofluor counter: compound fluorescence in toxin protease inhibitor counterscreen; compound autofluorescence counterscreen, microsphere flow cytometry; stronger effect = higher value; fluorescence intensity (no concentration beside the values); 360,000 tested, 3.1% active; AID 624483; in the data active = fluorescence intensity above about 16000; inconclusive = no clear call, values can overlap the other calls
An asterisk follows results filed as active; ! = not active in a repeat. Many of the other results were omitted from the sample, so hits are more common in it than they were. Rule as the data show it, unless noted: active = inhibition above about 30%; inconclusive = no clear call, values can overlap the other calls; inactive = below that.

What do the screens show for `Cc1ccc(C)c(Cn2cnc3c(nnn3-c3ccc(F)cc3)c2=O)c1`?
Anthrax LF inh2: 1; BoNT F protease: 0; BoNT-A LC inh2: -1; Autofluor counter: 16844*

Results for Cc1cc(NC(=O)c2cc(S(=O)(=O)N3CCCCC3)ccc2C)no1 ?
Anthrax LF inh2: 6; TcdB inh: 1; BoNT F protease: 7; BoNT-A LC inh2: 0; Autofluor counter: 3938

Results for CCOC(=O)c1c(NC(=O)COC(=O)c2cnc(C)cn2)sc(C(=O)N(C)C)c1C ?
Anthrax LF inh2: -11; TcdB inh: 0; BoNT F protease: -106; BoNT-A LC inh2: -80; Autofluor counter: 16695*

What do the screens show for `C[C@H]1C=C(C(=O)NCc2nc3ccccc3[nH]2)O[C@@H](OCc2ccc(CO)cc2)C1`?
Anthrax LF inh2: 5; TcdB inh: 11*!; BoNT F protease: -4; BoNT-A LC inh2: 1; Autofluor counter: 3174

What do the screens show for `O=C(O)CCCNC(=O)CCn1nnc2ccccc2c1=O`?
Anthrax LF inh2: -2; TcdB inh: 1; BoNT F protease: -4; BoNT-A LC inh2: -1; Autofluor counter: 4894

How did COc1ccc(-c2ccc([C@H]3[C@@H](CO)N4C(=O)CN(Cc5ccc(C)cc5)C[C@@H]34)cc2)cc1 do in these assays?
TcdB inh: -1

Results for O=C1N(CCCN2C(=O)C3(OCCO3)c3ccccc32)c2ccccc2C12OCCO2 ?
Anthrax LF inh2: 0; BoNT F protease: -5; BoNT-A LC inh2: -6; Autofluor counter: 21454*

How did O=C(C[C@@H]1CC[C@@H]2[C@H](COC[C@H](O)CN2C(=O)Nc2ccc(Cl)c(Cl)c2)O1)NCc1ccc(F)cc1 do in these assays?
TcdB inh: 0

How did Cc1cc(NC(=O)c2ccc(Cl)cc2)ccc1NC(=O)c1ccccc1Cl do in these assays?
Anthrax LF inh2: -12; TcdB inh: -1; BoNT F protease: 37*; BoNT-A LC inh2: 4; Autofluor counter: 2820

Results for Oc1ccc2ccc3[nH]cnc3c2c1 ?
Anthrax LF inh2: -4; TcdB inh: 21*; BoNT F protease: inconclusive; BoNT-A LC inh2: -3; Autofluor counter: 4283

Results for O=C(C1CCC1)N1CC[C@@H]2[C@H](CO)Nc3ccc(C#Cc4cccc(F)c4)cc3[C@@H]21 ?
TcdB inh: -1

What do the screens show for `COc1ccc(C(=O)CSc2n[nH]c(-c3ccco3)n2)cc1`?
Anthrax LF inh2: -1; BoNT F protease: -2; BoNT-A LC inh2: -1; Autofluor counter: 17016*

Results for O=C(NCCCN1CCOCC1)c1cc(-c2ccc(F)cc2)on1 ?
Anthrax LF inh2: 2; BoNT F protease: 9; BoNT-A LC inh2: 6; Autofluor counter: 18525*

What do the screens show for `COCCCN1C(=O)N(c2ccc(F)cc2)C(=O)C1CC(=O)Nc1ccccc1` (stereo unspecified)?
Anthrax LF inh2: -9; TcdB inh: 2; BoNT F protease: 15; BoNT-A LC inh2: -1; Autofluor counter: 3627

Results for O=C(NCC1CCCO1)c1cccc(Br)c1 (stereo unspecified) ?
Anthrax LF inh2: 2; TcdB inh: 0; BoNT F protease: -2; BoNT-A LC inh2: inconclusive; Autofluor counter: 16290*

Results for CNC[C@@H]1Oc2ccc(NS(=O)(=O)c3cn(C)cn3)cc2C(=O)N([C@@H](C)CO)C[C@@H]1C ?
TcdB inh: -1

What do the screens show for `CC1CN(S(=O)(=O)c2cccc(C(=O)Nc3ccc(N4CCCCC4)cc3)c2)CC(C)O1` (stereo unspecified)?
Anthrax LF inh2: 0; TcdB inh: 1; BoNT F protease: 1; BoNT-A LC inh2: 0; Autofluor counter: 3605

How did COc1ccc2c3c([nH]c2c1)[C@@H](CO)N(C(C)=O)CC31CN(Cc2cc(-c3ccccc3)on2)C1 do in these assays?
TcdB inh: 2

How did CC1=C(C(=O)Nc2ccccc2)C(c2ccc(C)o2)n2ncnc2N1 (stereo unspecified) do in these assays?
Anthrax LF inh2: -7; BoNT F protease: -1; BoNT-A LC inh2: 0; Autofluor counter: 3371

What do the screens show for `CO[C@@H]1CC[C@@H]2CCOc3c(C#N)cccc3C(=O)N(C)[C@@H](C)C(=O)N(C)C[C@@H]1O2`?
TcdB inh: -1

Results for Cc1nc2ncnn2c(N2CCN(c3cccc(C(F)(F)F)c3)CC2)c1C ?
Anthrax LF inh2: 1; BoNT F protease: 1; BoNT-A LC inh2: 1; Autofluor counter: 22031*
